Assay outcomes deposited in PubChem by several laboratories.
In the library only some 2% were active in any assay of this set; here they are far more common.
PfHsp40 rescue: rescue of yeast from PfHsp40 toxicity, primary screen, S. cerevisiae, ATP luminescence | 340,000 compounds, 0.68% hits | S. cerevisiae expressing PfHsp40, growth rescue | AID 504582, 2011 | growth rescue, % at 12.5 µM; in the data active = growth rescue above about 28%, passing the limit was not always enough; inconclusive = no clear call, values can overlap the other calls;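 note: yeast W303a lacking pdr1 and pdr3 grown in galactose medium; growth measured after three days at 30 °C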
PrP UTR inh: inhibition of PrP 5' UTR reporter expression; inhibition, % (concentration not given with the values); 340,000 compounds, 0.35% hits; cell-based PrP 5' UTR mRNA reporter, plate reader; AID 488862, 2010; in the data active = inhibition above about 52%
BJeLR viability: MLPCN primary cell-based screen for lethality selective to Ras in HRASV12 cells; BJeLR (HRASV12) viability, CellTiter-Glo ATP luminescence, 48 h; inhibition, % (test concentration not listed); 300,000 compounds, 0.17% hits; AID 1554, 2009; in the data active = inhibition above about 50%; inconclusive = no clear call, values can overlap the other calls
CCHFV vOTU inh: CCHFV vOTU protease inhibitors, primary screen, biochemical, Pep-AMC substrate, fluorescence. Crimean-Congo hemorrhagic fever virus L polyprotein viral ovarian tumor (vOTU) protease …. AID 651958, 2012. inhibition, % at 11.5 µM. 370,000 compounds, 0.55% hits; in the data active = inhibition above about 30%
Yp Topo-I inh: Yersinia pestis topoisomerase I inhibitors, primary screen, biochemical, cleavage product accumulation, plate reader, single point; DNA topoisomerase I (Yersinia pestis CO92); Y. pestis Topo-I cleavage product accumulation; activity, % at 10 µM; 360,000 compounds, 0.064% hits; AID 504884, 2011; in the data active = activity above about 50%, passing the limit was not always enough; inconclusive = no clear call, values can overlap the other calls
PrPC TRFRET: inhibitors of human cell surface prion protein PrPC, primary screen, cell-based, TR-FRET; Major prion protein (Homo sapiens), P04156; TR-FRET read-out; inhibition, % at 13.8 µM; 370,000 compounds, 0.43% hits; AID 720596, 2013; in the data active = inhibition above about 24%
Large screens that a line does not name were inactive; ! = not active in a repeat.

Cc1ccccc1-c1cc(-c2ccccc2O)on1	PfHsp40 rescue 32 (no result: PrP UTR inh)
NS(=O)(=O)c1ccc(NC(=O)c2cc(-c3cccs3)nc3ccccc23)cc1	BJeLR viability 63
CCCCn1c(=O)c(C(=O)NCc2ccncc2)c(O)c2ccccc21	PfHsp40 rescue 219.1
O=C1c2ccccc2NC(c2ccc(-c3cccc([N+](=O)[O-])c3)o2)N1O (stereo not drawn)	PfHsp40 rescue 233
Cn1c(/C=N/Nc2nc3ccccc3[nH]2)nc2ccccc21	none
COc1ccc(-c2cscc2N)cc1	none (no result: PfHsp40 rescue, PrP UTR inh, BJeLR viability, Yp Topo-I inh)
CN1C2=N[C@@H](c3ccc4ccccc4c3)CC(=O)N2/C(=C\c2ccccc2)[C@H]1c1ccccc1	none (no result: PfHsp40 rescue, PrP UTR inh, BJeLR viability, CCHFV vOTU inh, Yp Topo-I inh)
CN(Cc1ccccc1)C(=O)OCc1cn(Cc2ccccc2Cl)nn1	none (no result: PfHsp40 rescue, PrP UTR inh, BJeLR viability, Yp Topo-I inh)
C=C(C=O)C[C@@H]1C[C@H](O)C2OC3C[C@]4(C)OC5/C=C\CC6OC7C(CC=CCC6OC5CCCC4OC3CC2O1)OC1CC2OC3CC(=O)OC3C[C@@H](C)C[C@@]2(C)OC1C[C@@H]7C (stereo partly drawn)	BJeLR viability 95 (no result: PfHsp40 rescue, PrP UTR inh, CCHFV vOTU inh, Yp Topo-I inh, PrPC TRFRET)
Cn1c(=O)cc(OCC(=O)N2CCN(c3cccc(C(F)(F)F)c3)CC2)c2ccccc21	PfHsp40 rescue 48
O=[N+]([O-])c1ccc(O)c(/C=N/NC(=S)Nc2ccc(Cl)cc2Cl)c1	none
CC1(C)CC(=O)N(CC(=O)N2CCN(c3cccc(Cl)c3Cl)CC2)c2ccccc2S1(=O)=O	none (no result: PfHsp40 rescue, PrP UTR inh, BJeLR viability, Yp Topo-I inh)
C=CCNC(=O)Nc1ccc2c(c1)[C@@]1(CC(=O)N(CC(C)C)C1c1ccccc1)C(=O)N2C (stereo partly drawn)	none (no result: PfHsp40 rescue, PrP UTR inh, BJeLR viability, Yp Topo-I inh)
CCOC(=O)c1c(C)[nH]c(C(=O)N/N=C\c2ccccc2O)c1C	PfHsp40 rescue 37
COc1ccc(NC(=O)Nc2nc3c(s2)CCCC3)cc1	PfHsp40 rescue 56.1
Cc1nc2ccc(NC(=O)c3cccs3)cc2c(=O)n1Cc1ccc(Cl)cc1	PfHsp40 rescue 31
O=C(NCCO)c1cccc(-c2cc(Nc3ccc(OC(F)(F)F)cc3)ncn2)c1	none (no result: PfHsp40 rescue, PrP UTR inh, BJeLR viability, Yp Topo-I inh)
Clc1ccccc1Nc1nnc(-c2ccncc2)s1	BJeLR viability 85.1
COc1cccc(CNC(=S)OC2CCC23CCC(c2ccccc2)CC3)c1 (stereo not drawn)	none (no result: PfHsp40 rescue, PrP UTR inh, BJeLR viability, Yp Topo-I inh)
CCCCN(CCCC)c1ncnc2nc[nH]c12	PfHsp40 rescue 138
CCOC(=O)NNc1ccc2nonc2c1[N+](=O)[O-]	PfHsp40 rescue 124 (no result: CCHFV vOTU inh, Yp Topo-I inh, PrPC TRFRET)
Cc1ccc2c(c1)N(CCCC(=O)N(C)Cc1ccc(F)cc1)C(=O)CO2	none (no result: PfHsp40 rescue, PrP UTR inh, BJeLR viability, Yp Topo-I inh)
O=C1CN(C(=O)C2CCCCC2)C=CN1CCc1ccccc1Br	none (no result: PfHsp40 rescue, PrP UTR inh, BJeLR viability, CCHFV vOTU inh, Yp Topo-I inh)
Cc1n[nH]c(C)c1S(=O)(=O)NCCc1cccc(F)c1	none (no result: PfHsp40 rescue, PrP UTR inh, BJeLR viability, Yp Topo-I inh)
COc1ccc(N2CCN(CCCNC(=O)Cn3c(=O)c4cccn4c4cccnc43)CC2)c(OC)c1	none (no result: PfHsp40 rescue, PrP UTR inh, BJeLR viability, CCHFV vOTU inh, Yp Topo-I inh)
Nc1nc(Cl)nc2c1ncn2[C@@H]1O[C@H](CO)[C@@H](O)[C@@H]1F	none (no result: PfHsp40 rescue, PrP UTR inh, BJeLR viability, Yp Topo-I inh)
CC(=O)Nc1cc(OC(C)=O)c2nonc2c1OC(C)=O	CCHFV vOTU inh 101 (no result: BJeLR viability)
Cc1ccc(-n2[nH]c(C)c(C=Nc3ccc4[nH]c(=O)[nH]c4c3)c2=O)cc1	none
O=C(NC(C1CC1)C1CC1)C1CCC(=O)N(CCCN2CCCC2=O)C1 (stereo not drawn)	PfHsp40 rescue 36
CCOc1ccc(-n2c(O)c(/C=N/NC(=O)C3COc4ccccc4O3)c3ccccc3c2=O)cc1 (stereo not drawn)	PfHsp40 rescue 303
O=C(Nc1ccccc1Cl)O[C@@H]1CC[C@@]23CCCN2C(=O)CCC[C@H]3C1	none (no result: PfHsp40 rescue, PrP UTR inh, BJeLR viability, CCHFV vOTU inh, Yp Topo-I inh)
COc1cc2c(c3ccccc13)CCCC2=O	none (no result: BJeLR viability)
CC(C)[C@H](NC(=O)C1CC1)C(=O)N1CCC[C@H]1C(=O)NCc1ccccc1	none (no result: PfHsp40 rescue, PrP UTR inh, BJeLR viability, Yp Topo-I inh)
COc1ccc2c(C)cc(SCC#N)nc2c1	none (no result: CCHFV vOTU inh, PrPC TRFRET)
CCOC(=O)c1cccc2c1-c1ccccc1/C2=N/O	PfHsp40 rescue 233
COc1ccccc1N(CCC#N)C(=O)CSc1nc(-c2ccccc2)cn1N	PfHsp40 rescue 36
C#CCN1CC(N(C)CCOC(=O)c2ccc(F)cc2)CS1(=O)=O (stereo not drawn)	none (no result: PfHsp40 rescue, PrP UTR inh, BJeLR viability, Yp Topo-I inh)
Cc1c[nH]c2cccc(-c3c(Cl)cccc3Cl)c12	none (no result: PfHsp40 rescue, PrP UTR inh, BJeLR viability, Yp Topo-I inh)
CCOc1ccc2[nH]c(SCC(=O)OC)c([N+](=O)[O-])c2c1	none
COC(=O)C1=C(C)OC(N)=C(C#N)C1c1c(C)nn(-c2ccccc2)c1Cl (stereo not drawn)	none
C=C(C=O)CC1CC(O)[C@]2(C)OC3CC4OC5C[C@]6(C)O[C@]7(C)CCC8OC9C[C@]%10(C)OC%11C(C)=CC(=O)OC%11CC%10OC9C[C@@H](C)C8OC7CC6O[C@]5(C)C/C=C\C4OC3CC2O1 (stereo partly drawn)	none (no result: PfHsp40 rescue, PrP UTR inh, BJeLR viability, CCHFV vOTU inh, Yp Topo-I inh)
Cc1ccc(C(=O)O)cc1NC(=S)NC(=O)c1ccc(-c2ccccc2)cc1	PfHsp40 rescue 113
COc1ccc(-c2cc(C(=O)NN=Cc3ccccc3[N+](=O)[O-])[nH]n2)cc1	none (no result: PfHsp40 rescue, PrP UTR inh, BJeLR viability, Yp Topo-I inh)
C=CCOc1ccccc1CN(C(=O)CCl)c1ccc2c(c1)OCO2	BJeLR viability 125
Oc1ccccc1-c1cc(-c2cccc(F)c2)n[nH]1	PfHsp40 rescue 193
O=c1ccc(-c2n[nH]c(=S)n2-c2ccc(F)c(Cl)c2)n[nH]1	PfHsp40 rescue 52
CCc1ccc([C@@H]2CC=C(C(=O)O)[C@H](c3cccc(Cl)c3)N2S(=O)(=O)c2ccc(C)cc2)cc1	PfHsp40 rescue 156 (no result: BJeLR viability)
Cc1ccc(NC(=O)C2CCCN(C(=O)Nc3ccc(F)cc3)C2)cc1 (stereo not drawn)	none
N#Cc1cnn(-c2ccccc2)c1NC(=O)CN1CCOCC1	none (no result: PfHsp40 rescue, PrP UTR inh)
CN(C)C(=O)N1CCC(C(=O)NC2CCCCCCC2)CC1	PfHsp40 rescue 33.1
O=C(c1ccc(Cl)c(Cl)c1)N1CCC(=O)N(C(COCc2ccc(Cl)cc2)Cc2ccccc2)CC1 (stereo not drawn)	PfHsp40 rescue 30
Cc1ccc(NC(=O)Cc2ccc(F)cc2)c(S(=O)(=O)N2CCOCC2)c1	none (no result: PfHsp40 rescue, PrP UTR inh, BJeLR viability, Yp Topo-I inh)
CC(=O)N1c2cc(S(=O)(=O)Nc3c(C)n(C)n(-c4ccccc4)c3=O)c(Br)cc2CC1C (stereo not drawn)	none (no result: PfHsp40 rescue, PrP UTR inh, BJeLR viability, Yp Topo-I inh)
COC(=O)C1=C(C)OC(N)=C(C#N)C1c1c(C)nn(C)c1C (stereo not drawn)	PfHsp40 rescue 68.4
CC1(O)C(=O)C2(C)C=CC1C1C(=O)N(c3ccccc3)C(=O)C12 (stereo not drawn)	none (no result: PfHsp40 rescue, PrP UTR inh, BJeLR viability, Yp Topo-I inh)
COc1ccc(/C=N\NC(=O)c2cccc(F)c2)cc1COc1ccccc1	BJeLR viability 54
CCNC(=O)CCSc1nc2cc(Cl)ccc2o1	PfHsp40 rescue 111
C=CCn1c(=O)c(C(=O)NCc2ccccc2)c(O)c2ccccc21	PfHsp40 rescue 128.8
COc1ccc(CN(C)C(=O)C2CCN(S(=O)(=O)c3cccs3)CC2)cc1F	PfHsp40 rescue 68.6 (no result: BJeLR viability)
